# Results taken from article PMC7862700, “An all-to-all approach to the identification of sequence-specific readers for epigenetic DNA modifications on cytosine”.
# Key:
# Experiment in all cases: DAPPL (digital affinity profiling via proximity ligation, sequencing); 10 mM Tris-HCl pH 7.5, 50 mM NaCl, 1 mM DTT, 4% glycerol, room temperature, 30 min; GST-TFs on glutathione beads, 16-mer random dsDNA library, 0.1% formaldehyde crosslink after washing; high values mean tight binding
# [1] = molecular target: T1, FLI1 (Homo sapiens, UniProt Q01543 1-452); settings: protein: recombinant; tags: N-terminal GST; dsDNA, one strand shown
# T1 sequence: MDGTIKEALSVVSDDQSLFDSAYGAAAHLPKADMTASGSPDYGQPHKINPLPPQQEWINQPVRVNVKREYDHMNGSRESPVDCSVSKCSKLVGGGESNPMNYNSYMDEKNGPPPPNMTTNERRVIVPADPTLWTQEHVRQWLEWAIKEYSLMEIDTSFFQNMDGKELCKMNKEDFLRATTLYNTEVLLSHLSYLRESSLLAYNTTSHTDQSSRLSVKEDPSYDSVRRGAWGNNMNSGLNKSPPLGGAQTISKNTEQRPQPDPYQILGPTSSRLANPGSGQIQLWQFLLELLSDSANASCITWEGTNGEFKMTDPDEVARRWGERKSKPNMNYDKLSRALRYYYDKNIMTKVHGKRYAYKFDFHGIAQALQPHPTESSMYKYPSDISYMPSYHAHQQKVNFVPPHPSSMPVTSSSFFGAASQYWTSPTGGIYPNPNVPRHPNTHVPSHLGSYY
# Summary of the method: (§1)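 The binding signal reported is, for every hexamer, its read frequency for a factor over its read frequency for the tag-only sample. Reads came from pools of yeast-expressed, GST-fused human transcription factors on glutathione beads, barcoded with DNA and mixed with that sample, which were incubated with 200 nmole of a random double-stranded 16-mer DNA library in Tris/NaCl/DTT/glycerol buffer at room temperature for 30 min. After washing, the pools were crosslinked with 0.1% formaldehyde, proximity-ligated with BsaI/T4 ligase for 1 h at 37 °C, PCR-amplified and sequenced on an Illumina NextSeq500.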
# [2] = molecular target: T2, ELK1 (Homo sapiens, UniProt P19419 1-428); settings: protein: recombinant; tags: N-terminal GST; dsDNA, one strand shown
# T2 sequence: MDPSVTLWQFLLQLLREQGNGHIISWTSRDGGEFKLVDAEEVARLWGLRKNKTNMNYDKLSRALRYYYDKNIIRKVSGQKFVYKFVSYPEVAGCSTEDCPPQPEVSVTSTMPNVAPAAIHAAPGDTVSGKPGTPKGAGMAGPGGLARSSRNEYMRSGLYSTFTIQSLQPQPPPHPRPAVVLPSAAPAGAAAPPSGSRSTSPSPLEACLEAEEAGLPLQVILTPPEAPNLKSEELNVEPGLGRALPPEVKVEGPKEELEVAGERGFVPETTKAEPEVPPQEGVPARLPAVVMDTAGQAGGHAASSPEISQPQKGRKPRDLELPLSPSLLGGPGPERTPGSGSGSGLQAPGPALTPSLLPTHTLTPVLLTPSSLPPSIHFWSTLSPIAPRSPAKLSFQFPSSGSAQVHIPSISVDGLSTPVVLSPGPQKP
# Summary of the method: as §1
# [3] = molecular target: T3, GABPA (Homo sapiens, UniProt Q06546 1-454); settings: protein: recombinant; tags: N-terminal GST; dsDNA, one strand shown
# T3 sequence: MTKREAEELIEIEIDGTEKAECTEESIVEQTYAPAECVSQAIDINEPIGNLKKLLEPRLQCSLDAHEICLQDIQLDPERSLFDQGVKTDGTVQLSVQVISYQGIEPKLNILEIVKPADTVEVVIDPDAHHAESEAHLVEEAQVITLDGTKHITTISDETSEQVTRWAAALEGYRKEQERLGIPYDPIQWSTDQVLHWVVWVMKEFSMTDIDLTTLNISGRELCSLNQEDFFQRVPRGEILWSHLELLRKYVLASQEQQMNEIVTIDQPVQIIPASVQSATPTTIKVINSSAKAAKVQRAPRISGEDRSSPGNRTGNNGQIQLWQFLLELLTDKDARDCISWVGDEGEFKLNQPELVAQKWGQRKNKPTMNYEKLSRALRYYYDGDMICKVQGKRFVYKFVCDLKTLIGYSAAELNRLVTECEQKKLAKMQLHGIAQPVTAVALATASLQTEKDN
# Summary of the method: as §1
# [4] = molecular target: T4, ERG (Homo sapiens, UniProt P11308 1-479); settings: protein: recombinant; tags: N-terminal GST; dsDNA, one strand shown
# T4 sequence: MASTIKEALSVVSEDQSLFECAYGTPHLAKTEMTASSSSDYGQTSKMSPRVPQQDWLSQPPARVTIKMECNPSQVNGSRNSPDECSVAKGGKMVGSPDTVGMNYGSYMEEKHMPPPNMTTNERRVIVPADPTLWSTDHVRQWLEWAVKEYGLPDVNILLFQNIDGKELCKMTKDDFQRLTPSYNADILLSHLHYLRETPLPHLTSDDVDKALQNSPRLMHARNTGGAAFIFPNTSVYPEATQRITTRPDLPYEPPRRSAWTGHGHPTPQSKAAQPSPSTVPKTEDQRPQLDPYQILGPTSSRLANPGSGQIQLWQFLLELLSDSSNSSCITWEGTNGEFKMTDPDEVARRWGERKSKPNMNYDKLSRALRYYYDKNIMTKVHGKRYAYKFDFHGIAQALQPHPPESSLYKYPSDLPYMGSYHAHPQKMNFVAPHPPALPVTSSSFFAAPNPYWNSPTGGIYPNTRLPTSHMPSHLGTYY
# Summary of the method: as §1
# [5] = molecular target: ELF1 (Homo sapiens, UniProt P32519 1-619); settings: protein: recombinant; tags: N-terminal GST; dsDNA, one strand shown
# Summary of the method: as §1
# [6] = molecular target: T5, EHF (Homo sapiens, UniProt Q9NZC4 1-300); settings: protein: recombinant; tags: N-terminal GST; dsDNA, one strand shown
# T5 sequence: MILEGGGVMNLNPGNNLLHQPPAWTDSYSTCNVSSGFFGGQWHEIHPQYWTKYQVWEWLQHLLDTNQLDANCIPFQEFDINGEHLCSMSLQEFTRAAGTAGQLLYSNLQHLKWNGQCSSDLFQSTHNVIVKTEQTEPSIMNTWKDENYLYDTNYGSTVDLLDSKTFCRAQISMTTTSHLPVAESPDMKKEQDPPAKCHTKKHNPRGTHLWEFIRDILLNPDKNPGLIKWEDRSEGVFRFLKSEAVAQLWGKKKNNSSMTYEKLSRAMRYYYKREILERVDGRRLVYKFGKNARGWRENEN
# Summary of the method: as §1
# [7] = molecular target: SPI1 (Homo sapiens, UniProt P17947 1-270); settings: protein: recombinant; tags: N-terminal GST; dsDNA, one strand shown
# Summary of the method: as §1
# [8] = molecular target: SPIB (Homo sapiens, UniProt Q01892 1-262); settings: protein: recombinant; tags: N-terminal GST; dsDNA, one strand shown
# Summary of the method: as §1
# [9] = molecular target: T6, ELK3 (Homo sapiens, UniProt P41970 1-407); settings: protein: recombinant; tags: N-terminal GST; dsDNA, one strand shown
# T6 sequence: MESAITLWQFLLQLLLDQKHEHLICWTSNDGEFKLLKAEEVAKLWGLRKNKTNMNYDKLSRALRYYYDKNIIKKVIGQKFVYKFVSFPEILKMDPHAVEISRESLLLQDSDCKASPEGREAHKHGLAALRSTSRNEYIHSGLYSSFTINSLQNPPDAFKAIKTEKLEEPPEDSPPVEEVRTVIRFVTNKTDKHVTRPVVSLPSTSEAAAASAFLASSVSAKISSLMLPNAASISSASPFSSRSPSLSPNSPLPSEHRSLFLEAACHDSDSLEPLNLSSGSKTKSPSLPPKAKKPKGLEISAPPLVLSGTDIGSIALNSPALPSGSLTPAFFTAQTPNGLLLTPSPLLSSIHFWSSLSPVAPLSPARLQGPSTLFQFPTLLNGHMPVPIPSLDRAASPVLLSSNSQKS
# Summary of the method: as §1
# [10] = molecular target: T7, FEV (Homo sapiens, UniProt Q99581 1-238); settings: protein: recombinant; tags: N-terminal GST; dsDNA, one strand shown
# T7 sequence: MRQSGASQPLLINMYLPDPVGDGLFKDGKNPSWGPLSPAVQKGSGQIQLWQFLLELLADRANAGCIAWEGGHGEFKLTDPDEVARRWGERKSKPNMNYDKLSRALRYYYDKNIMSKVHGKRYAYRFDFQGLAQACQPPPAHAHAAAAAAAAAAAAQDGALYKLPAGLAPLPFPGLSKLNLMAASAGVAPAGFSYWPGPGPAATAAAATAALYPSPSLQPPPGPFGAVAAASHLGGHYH
# Summary of the method: as §1
# [11] = molecular target: ETV5 (Homo sapiens, UniProt P41161 1-510); settings: protein: recombinant; tags: N-terminal GST; dsDNA, one strand shown
# Summary of the method: as §1
# [12] = molecular target: HSF1 (Homo sapiens, UniProt Q00613 1-529); settings: protein: recombinant; tags: N-terminal GST; chain copies: 3; dsDNA, one strand shown
# Summary of the method: as §1
# [13] = molecular target: T8, SPIC (Homo sapiens, UniProt Q8N5J4 1-248); settings: protein: recombinant; tags: N-terminal GST; dsDNA, one strand shown
# T8 sequence: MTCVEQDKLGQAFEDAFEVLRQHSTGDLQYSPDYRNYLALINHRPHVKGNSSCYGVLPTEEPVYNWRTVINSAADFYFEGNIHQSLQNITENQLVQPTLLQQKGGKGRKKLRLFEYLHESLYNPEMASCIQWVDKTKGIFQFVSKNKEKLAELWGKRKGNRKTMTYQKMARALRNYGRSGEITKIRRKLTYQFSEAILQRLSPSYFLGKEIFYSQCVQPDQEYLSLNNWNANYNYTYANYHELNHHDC
# Summary of the method: as §1
# [14] = molecular target: ELF4 (Homo sapiens, UniProt Q99607 1-663); settings: protein: recombinant; tags: N-terminal GST; dsDNA, one strand shown
# Summary of the method: as §1
# [15] = molecular target: T9, ELK4 (Homo sapiens, UniProt P28324-2 1-405); settings: protein: recombinant; tags: N-terminal GST; dsDNA, one strand shown
# T9 sequence: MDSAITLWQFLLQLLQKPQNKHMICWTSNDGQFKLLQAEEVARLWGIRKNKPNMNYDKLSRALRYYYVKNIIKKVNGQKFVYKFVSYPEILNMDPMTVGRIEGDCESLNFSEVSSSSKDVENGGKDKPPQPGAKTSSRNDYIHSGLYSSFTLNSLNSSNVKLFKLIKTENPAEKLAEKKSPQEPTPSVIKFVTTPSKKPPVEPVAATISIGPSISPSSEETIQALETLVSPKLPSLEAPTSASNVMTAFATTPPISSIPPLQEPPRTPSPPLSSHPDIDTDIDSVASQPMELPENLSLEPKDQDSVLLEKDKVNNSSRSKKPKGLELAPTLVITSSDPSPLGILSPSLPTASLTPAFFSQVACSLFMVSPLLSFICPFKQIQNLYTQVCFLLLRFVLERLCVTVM
# Summary of the method: as §1
# [16] = molecular target: T10, ETV2 (Homo sapiens, UniProt O00321 1-342); settings: protein: recombinant; tags: N-terminal GST; dsDNA, one strand shown
# T10 sequence: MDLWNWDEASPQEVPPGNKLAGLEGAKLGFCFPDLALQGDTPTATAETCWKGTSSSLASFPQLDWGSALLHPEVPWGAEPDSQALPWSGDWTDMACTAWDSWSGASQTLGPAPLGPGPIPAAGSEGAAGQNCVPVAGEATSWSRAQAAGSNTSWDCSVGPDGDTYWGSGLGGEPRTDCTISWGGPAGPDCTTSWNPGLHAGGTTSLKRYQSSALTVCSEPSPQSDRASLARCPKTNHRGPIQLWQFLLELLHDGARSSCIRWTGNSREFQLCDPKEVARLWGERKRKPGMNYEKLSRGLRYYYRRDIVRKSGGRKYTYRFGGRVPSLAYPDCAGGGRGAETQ
# Summary of the method: as §1
# [17] = molecular target: CRX (Homo sapiens, UniProt O43186 1-299); settings: protein: recombinant; tags: N-terminal GST; dsDNA, one strand shown
# Summary of the method: as §1
# [18] = molecular target: ETV1 (Homo sapiens, UniProt P50549 1-477); settings: protein: recombinant; tags: N-terminal GST; dsDNA, one strand shown
# Summary of the method: as §1
# Chain of ELF1 (P32519 whole entry): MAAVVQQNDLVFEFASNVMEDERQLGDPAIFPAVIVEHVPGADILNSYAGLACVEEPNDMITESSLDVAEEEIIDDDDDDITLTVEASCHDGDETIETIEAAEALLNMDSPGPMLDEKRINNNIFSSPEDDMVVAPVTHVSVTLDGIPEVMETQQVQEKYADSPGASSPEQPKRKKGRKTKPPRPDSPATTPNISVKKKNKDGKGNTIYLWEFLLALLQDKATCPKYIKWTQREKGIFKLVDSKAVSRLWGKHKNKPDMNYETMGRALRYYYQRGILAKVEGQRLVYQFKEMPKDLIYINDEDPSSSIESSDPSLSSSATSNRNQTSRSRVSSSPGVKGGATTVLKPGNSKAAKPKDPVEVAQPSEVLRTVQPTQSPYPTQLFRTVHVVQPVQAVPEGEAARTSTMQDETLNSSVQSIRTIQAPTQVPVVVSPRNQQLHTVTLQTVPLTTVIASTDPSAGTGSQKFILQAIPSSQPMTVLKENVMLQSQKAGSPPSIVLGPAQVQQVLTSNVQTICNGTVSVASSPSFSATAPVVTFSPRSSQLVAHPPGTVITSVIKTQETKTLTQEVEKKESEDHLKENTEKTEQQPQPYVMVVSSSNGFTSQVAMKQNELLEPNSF
# Chain of ETV1 (P50549 whole entry): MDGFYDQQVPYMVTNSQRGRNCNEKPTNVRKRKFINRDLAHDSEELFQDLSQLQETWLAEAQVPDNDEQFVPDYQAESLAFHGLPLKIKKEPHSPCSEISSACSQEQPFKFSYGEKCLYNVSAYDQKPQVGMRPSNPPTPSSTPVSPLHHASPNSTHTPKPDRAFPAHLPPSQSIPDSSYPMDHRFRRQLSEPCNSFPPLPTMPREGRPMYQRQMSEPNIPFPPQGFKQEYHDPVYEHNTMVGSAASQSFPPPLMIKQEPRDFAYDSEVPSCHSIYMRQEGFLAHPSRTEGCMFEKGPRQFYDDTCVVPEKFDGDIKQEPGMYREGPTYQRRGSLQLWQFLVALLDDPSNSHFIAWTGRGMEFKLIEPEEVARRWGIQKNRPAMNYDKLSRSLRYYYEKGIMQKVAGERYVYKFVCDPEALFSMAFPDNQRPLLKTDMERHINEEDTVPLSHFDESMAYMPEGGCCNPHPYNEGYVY
# Chain of ETV5 (P41161 whole entry): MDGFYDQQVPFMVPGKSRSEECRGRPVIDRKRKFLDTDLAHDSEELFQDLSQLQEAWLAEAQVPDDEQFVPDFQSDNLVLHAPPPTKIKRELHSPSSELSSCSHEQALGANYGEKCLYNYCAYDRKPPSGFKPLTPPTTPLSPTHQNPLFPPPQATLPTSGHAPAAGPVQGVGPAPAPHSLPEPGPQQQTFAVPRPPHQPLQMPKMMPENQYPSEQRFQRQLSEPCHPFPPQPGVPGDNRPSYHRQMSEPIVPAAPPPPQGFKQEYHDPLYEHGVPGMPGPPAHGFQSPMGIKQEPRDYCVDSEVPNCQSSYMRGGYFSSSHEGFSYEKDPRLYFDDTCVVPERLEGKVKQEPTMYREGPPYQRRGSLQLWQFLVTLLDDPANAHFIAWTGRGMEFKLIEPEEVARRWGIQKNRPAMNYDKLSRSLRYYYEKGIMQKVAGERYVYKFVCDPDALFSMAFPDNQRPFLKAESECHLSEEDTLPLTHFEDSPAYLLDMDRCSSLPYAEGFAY
# Chain of SPIB (Q01892 whole entry): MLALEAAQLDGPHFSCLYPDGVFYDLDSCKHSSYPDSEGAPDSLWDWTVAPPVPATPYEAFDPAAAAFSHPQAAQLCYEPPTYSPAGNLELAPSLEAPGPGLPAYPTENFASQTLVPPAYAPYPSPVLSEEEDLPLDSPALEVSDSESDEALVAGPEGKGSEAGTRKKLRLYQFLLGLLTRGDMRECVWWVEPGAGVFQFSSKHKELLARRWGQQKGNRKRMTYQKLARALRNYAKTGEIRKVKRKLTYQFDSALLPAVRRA
# Chain of CRX (O43186 whole entry): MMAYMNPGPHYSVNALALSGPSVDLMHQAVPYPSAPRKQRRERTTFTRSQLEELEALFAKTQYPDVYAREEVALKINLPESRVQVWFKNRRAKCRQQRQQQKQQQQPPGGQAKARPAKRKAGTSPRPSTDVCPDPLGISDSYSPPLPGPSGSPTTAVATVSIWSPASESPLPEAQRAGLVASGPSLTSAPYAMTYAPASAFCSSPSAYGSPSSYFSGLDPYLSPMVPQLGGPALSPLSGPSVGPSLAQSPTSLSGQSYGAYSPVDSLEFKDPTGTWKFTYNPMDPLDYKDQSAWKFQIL
# Chain of ELF4 (Q99607 whole entry): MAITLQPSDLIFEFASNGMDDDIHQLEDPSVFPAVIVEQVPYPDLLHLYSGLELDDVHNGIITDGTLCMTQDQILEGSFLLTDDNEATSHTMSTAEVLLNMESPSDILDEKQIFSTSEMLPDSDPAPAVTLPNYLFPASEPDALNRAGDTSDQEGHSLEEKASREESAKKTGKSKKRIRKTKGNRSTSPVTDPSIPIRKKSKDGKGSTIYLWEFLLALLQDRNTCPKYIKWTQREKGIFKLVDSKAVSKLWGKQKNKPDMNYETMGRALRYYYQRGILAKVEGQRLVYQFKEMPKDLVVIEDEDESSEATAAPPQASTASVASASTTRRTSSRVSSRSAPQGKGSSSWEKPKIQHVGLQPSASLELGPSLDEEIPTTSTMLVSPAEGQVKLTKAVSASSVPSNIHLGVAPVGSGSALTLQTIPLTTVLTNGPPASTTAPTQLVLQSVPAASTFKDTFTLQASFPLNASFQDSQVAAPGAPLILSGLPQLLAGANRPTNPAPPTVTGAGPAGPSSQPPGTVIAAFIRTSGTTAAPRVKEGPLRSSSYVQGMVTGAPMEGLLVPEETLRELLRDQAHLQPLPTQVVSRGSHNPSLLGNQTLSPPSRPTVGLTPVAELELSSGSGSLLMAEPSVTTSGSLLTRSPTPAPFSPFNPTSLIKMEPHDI
# Chain of HSF1 (Q00613 whole entry): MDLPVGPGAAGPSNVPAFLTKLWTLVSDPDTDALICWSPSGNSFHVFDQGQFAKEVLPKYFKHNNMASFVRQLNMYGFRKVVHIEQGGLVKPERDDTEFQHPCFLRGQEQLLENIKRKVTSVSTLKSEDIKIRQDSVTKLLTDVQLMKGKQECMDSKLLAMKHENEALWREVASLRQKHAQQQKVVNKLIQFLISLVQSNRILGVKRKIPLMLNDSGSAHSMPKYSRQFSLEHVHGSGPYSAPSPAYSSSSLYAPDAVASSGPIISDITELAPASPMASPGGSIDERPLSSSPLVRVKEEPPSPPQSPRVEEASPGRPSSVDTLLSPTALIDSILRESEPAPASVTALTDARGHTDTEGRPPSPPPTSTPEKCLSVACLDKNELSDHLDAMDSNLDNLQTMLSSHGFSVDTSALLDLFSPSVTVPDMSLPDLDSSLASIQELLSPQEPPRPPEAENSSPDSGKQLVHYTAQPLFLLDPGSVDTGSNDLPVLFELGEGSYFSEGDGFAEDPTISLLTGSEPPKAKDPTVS
sequence,measurement,setting,value
CCACGA,binding signal,[1],"1.18 fold enrichment (6-mer frequency, TF over GST control)"
same,binding signal,[2],"1.17 fold enrichment (6-mer frequency, TF over GST control)"
same,binding signal,[3],"1.19 fold enrichment (6-mer frequency, TF over GST control)"
same,binding signal,[4],"1.12 fold enrichment (6-mer frequency, TF over GST control)"
same,binding signal,[5],"1.1 fold enrichment (6-mer frequency, TF over GST control)"
same,binding signal,[6],"1.23 fold enrichment (6-mer frequency, TF over GST control)"
same,binding signal,[7],"1.12 fold enrichment (6-mer frequency, TF over GST control)"
same,binding signal,[8],"1.06 fold enrichment (6-mer frequency, TF over GST control)"
same,binding signal,[9],"1.16 fold enrichment (6-mer frequency, TF over GST control)"
same,binding signal,[10],"1.11 fold enrichment (6-mer frequency, TF over GST control)"
same,binding signal,[11],"1.02 fold enrichment (6-mer frequency, TF over GST control)"
same,binding signal,[12],"1.12 fold enrichment (6-mer frequency, TF over GST control)"
same,binding signal,[13],"1.17 fold enrichment (6-mer frequency, TF over GST control)"
same,binding signal,[14],"1.1 fold enrichment (6-mer frequency, TF over GST control)"
same,binding signal,[15],"1.18 fold enrichment (6-mer frequency, TF over GST control)"
same,binding signal,[16],"1.09 fold enrichment (6-mer frequency, TF over GST control)"
same,binding signal,[17],"1 fold enrichment (6-mer frequency, TF over GST control)"
same,binding signal,[18],"1.02 fold enrichment (6-mer frequency, TF over GST control)"
